Laboratory results reported in PubChem BioAssay (NCATS).
Activity calls are given as the source filed them. Where a call stands in place of a potency, no number is given. The call rests on the fitted dose curve; in most records, active means well fitted inhibition curve with a large enough effect; inconclusive means small, poorly fitted or top-dose-only effect; inactive means no such curve, though single readings can be large or run the other way.

Target: Pyruvate kinase (Leishmania mexicana) (UniProt Q27686)
Sequence (Q27686 2-499 E452W): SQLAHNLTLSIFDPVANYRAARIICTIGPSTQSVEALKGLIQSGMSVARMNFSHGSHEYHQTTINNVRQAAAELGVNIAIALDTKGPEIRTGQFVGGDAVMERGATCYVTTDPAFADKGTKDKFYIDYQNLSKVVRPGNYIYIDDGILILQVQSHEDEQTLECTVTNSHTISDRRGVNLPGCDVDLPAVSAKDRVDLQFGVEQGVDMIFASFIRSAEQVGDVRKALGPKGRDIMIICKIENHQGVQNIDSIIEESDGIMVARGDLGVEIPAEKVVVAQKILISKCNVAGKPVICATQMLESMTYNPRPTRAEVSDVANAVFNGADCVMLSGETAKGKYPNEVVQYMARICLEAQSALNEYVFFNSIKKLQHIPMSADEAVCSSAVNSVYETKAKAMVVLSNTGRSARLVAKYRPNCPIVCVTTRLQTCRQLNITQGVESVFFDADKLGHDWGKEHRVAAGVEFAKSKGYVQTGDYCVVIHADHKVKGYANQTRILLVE
Experiment: qHTS Validation Assay for Inhibitors of Leishmania Mexicana Pyruvate Kinase (AID 945)
Settings: purified L. mexicana pyruvate kinase, enzyme activity, E451W mutant enzyme; series mostly up to 57.5 µM
Description: NIH Molecular Libraries Screening Centers Network [MLSCN]
NIH Chemical Genomics Center [NCGC]
PI names: Malcom Walkinshaw, Hugh Morgan and Linda Gilmore
University of Edinburgh, Edinburgh, UK
Species of Leishmania are responsible for a wide spectrum of diseases throughout the tropics and subtropics, ranging from self-healing ulcers to highly disfiguring lesions and serious, often lethal visceral diseases, such as kala-azar. In Leishmania spp. it has been shown that both sugar uptake and gluconeogenesis are necessary to synthesize sufficient hexose-phosphate required for the production of glycoconjugates and the intracellular polysaccharide mannan which are essential for both replication and virulence of the parasites. Therefore, most of the enzymes participating in glycolysis and gluconeogenesis are expected to be essential (Naderer et al., 2006). The assay described here targets pyruvate kinase from Leishmania mexicania (LmPYK) that was obtained as a highly purified preparation from the University of Edinburgh (E451W mutant was provided). A 1536 well assay protocol was set up and validated by screening the LOPAC library in triplicate as an eight point concentration-titration series using the qHTS platform developed at the NCGC.
NCGC Assay Protocol Summary:
Three uL of substrate mix (final concentrations, 50 mM imidazole pH 7.2, 50 mM KCl, 7 mM MgCl2, 0.5 mM PEP, 0.1 mM ADP, 0.01% Tween 20, 0.05% BSA) was dispensed into white solid medium binding Greiner 1536 well plates. 23 nL of compound were delivered by a pin tool and 1 uL of enzyme mix (final concentration, 0.2 nM LmPYK, 50 mM imidazole pH 7.2, 0.05% BSA) was added. Plates were covered with stainless steel gasket-lined lids and incubated at room temperature for 1 hour. Two uL of detection and kinase stop mix (PKLight, Lonza) was added, and luminescence read by a ViewLux (Perkin Elmer) at 2 second exposure/plate using 2x binning. Controls on each plate were as follows: column 1, sixteen-point titration (1:2 dilutions) in duplicate the LmPK activator LOPAC-C8145 beginning at 57 uM final concentration; column 2, sixteen-point titration (1:2 dilutions) in duplicate activator LOPAC-S4063 beginning at 57 uM final concentration; column 3, column 4 DMSO only. Data were normalized to the neutral control (column 3).

With CCC(=O)c1ccc2c(c1)N(CCCN(C)C)c1ccccc1S2 as the compound, how does the Potency read?
The Potency was “inactive”.

For CCn1nc(C(=O)O)c(=O)c2cc3c(cc21)OCO3, which Potency is on record?
Its Potency is “inactive”.

How did the Potency turn out when CCN(CC)CCOCCOC(=O)C1(c2ccccc2)CCCC1 was run?
The Potency was “inactive”.

How did the Potency turn out when CN(C)CCCN1c2ccccc2Sc2ccccc21 was run?
Its Potency is “inactive”.

How did the Potency turn out when C(=C\c1ccccc1)/CN1CCN(C(c2ccccc2)c2ccccc2)CC1 was run?
The Potency was “inactive”.

Which Potency does the source give for COc1cc(C(=O)OCCCN2CCCN(CCCOC(=O)c3cc(OC)c(OC)c(OC)c3)CC2)cc(OC)c1OC here?
Its Potency is “inactive”.

With CN(C)C(=O)Oc1cccc([N+](C)(C)C)c1 as the compound, how does the Potency read?
Its Potency is “inactive”.

NC(=O)N1c2ccccc2C=Cc2ccccc21 was tested. Which Potency did it give?
Its Potency is “inactive”.

How did the Potency turn out when NC(N)=NC(=O)Cc1c(Cl)cccc1Cl was run?
Its Potency is “inactive”.

How did the Potency turn out when CCNC(=O)N1CCN(CCCC(c2ccc(F)cc2)c2ccc(F)cc2)CC1 was run?
Its Potency is “inactive”.

CCCCNC(=O)NS(=O)(=O)c1ccc(C)cc1 was tested. Which Potency did it give?
Its Potency is “inactive”.

How did the Potency turn out when Cc1nc2c([nH]1)c(=O)n(C)c(=O)n2Cc1ccco1 was run?
Its Potency is “inactive”.

For O=C(O)CN(CCN(CC(=O)O)CC(=O)O)CCN(CC(=O)O)CC(=O)O, which Potency is on record?
The Potency was “inactive”.

How did the Potency turn out when CCN(CC)CC(=O)Nc1c(C)cccc1C was run?
The Potency was “inactive”.

Which Potency does the source give for CCO/C([O-])=N/c1c[n+](N2CCOCC2)no1 here?
Its Potency is “inactive”.

Cc1scc2c1N(C(=O)CN1CCN(C)CC1)c1ccccc1NC2=O was tested. Which Potency did it give?
The Potency was “inactive”.

For O=C(CCNNC(=O)c1ccncc1)NCc1ccccc1, which Potency is on record?
The Potency was “inactive”.

Which Potency does the source give for Cc1ccc(=O)n(-c2ccccc2)c1 here?
The Potency was “inactive”.

C[N+](C)(C)CCCCCCCCCC[N+](C)(C)C was tested. Which Potency did it give?
The Potency was “inactive”.

How did the Potency turn out when O=C1NCN(c2ccccc2)C12CCN(CCCC(c1ccc(F)cc1)c1ccc(F)cc1)CC2 was run?
The Potency was “inactive”.

For CC(C)[N+](C)(CCOC(=O)C1c2ccccc2Oc2ccccc21)C(C)C, which Potency is on record?
Its Potency is “inactive”.

With O=C(O)CN(CCOCCOCCN(CC(=O)O)CC(=O)O)CC(=O)O as the compound, how does the Potency read?
The Potency was “inactive”.

With CCCCNc1c(C(=O)OCC)c(C)nc2c1cnn2CC as the compound, how does the Potency read?
Its Potency is “inactive”.

With CCn1cc(C(=O)O)c(=O)c2cc3c(cc21)OCO3 as the compound, how does the Potency read?
Its Potency is “inactive”.

Which Potency does the source give for CN(C)CCCN1c2ccccc2Sc2ccc(C(F)(F)F)cc21 here?
Its Potency is “inactive”.

How did the Potency turn out when CC1=NS(=O)(=O)c2cc(Cl)ccc2N1 was run?
Its Potency is “inactive”.

How did the Potency turn out when Cc1ccc(Cl)c(Nc2ccccc2C(=O)O)c1Cl was run?
The Potency was “inactive”.

How did the Potency turn out when CCCCNc1ccc(C(=O)OCCN(C)C)cc1 was run?
The Potency was “inactive”.

C[N+](C)(C)CCOC(N)=O was tested. Which Potency did it give?
Its Potency is “inactive”.

For CN(C(=O)CCCOc1ccc2[nH]c(=O)ccc2c1)C1CCCCC1, which Potency is on record?
Its Potency is “inactive”.

How did the Potency turn out when COCC(=O)O[C@]1(CCN(C)CCCc2nc3ccccc3[nH]2)CCc2cc(F)ccc2[C@@H]1C(C)C was run?
Its Potency is “inactive”.

Which Potency does the source give for CC(=O)Oc1cc(C(C)C)c(OCCN(C)C)cc1C here?
Its Potency is “inactive”.

How did the Potency turn out when CN1CCN(CC(=O)N2c3ccccc3C(=O)Nc3cccnc32)CC1 was run?
The Potency was “inactive”.

How did the Potency turn out when CCc1c(C)[nH]c2c1C(=O)C(CN1CCOCC1)CC2 (stereo not given) was run?
The Potency was “inactive”.

For CN/C(=C\[N+](=O)[O-])NCCSCc1ccc(CN(C)C)o1, which Potency is on record?
The Potency was “inactive”.

Which Potency does the source give for CC(C)NNC(=O)c1ccncc1 here?
Its Potency is “inactive”.

Which Potency does the source give for CC1=C(C)C(=O)C(CCCCC#CCCCC#CCO)=C(C)C1=O here?
Its Potency is “inactive”.

For Brc1c(NC2=NCCN2)ccc2nccnc12, which Potency is on record?
The Potency was “inactive”.

Which Potency does the source give for CN(C)C(=O)Oc1ccc[n+](C)c1 here?
Its Potency is “inactive”.

With CCCC(C(=O)OCCN(CC)CC)(c1ccccc1)c1ccccc1 as the compound, how does the Potency read?
Its Potency is “inactive”.
